Results taken from PubChem BioAssay (NCATS).
Results filed as inconclusive are left out. A call without a number means that no potency is given here. Unmarked numbers belong to inactive results. Activity calls are given as the source filed them. The call rests on the fitted dose curve; in most records, active means well fitted curve in the direction sought with a large enough effect; inconclusive means small, poorly fitted or top-dose-only effect, or another doubt; inactive means no such curve, though single readings can be large; an effect the other way counts as inactive or inconclusive. *1 amine or outer side, *2 acyl side, *3 side chain or, on linkers, in order; H or OH if unused. Where a SMILES comes first, the peptide text is derived from it. [ ]: non-standard residue; d: D form. X13 = O=C(C(CC(O)CO)O[*:1])[*:2]; NMeV = CN[CH](C(=O)O)C(C)C; NMeA = CN[CH](C)C(=O)O; βAla = NCCC(=O)O

Tests used:
CRL-7250 = normal cell line; experiment: Cytotoxic Profiling of Annotated Libraries Using Quantitative High-Throughput Screening (AID 1296008); settings: Five cell lines viability, CellTiter-Glo ATP luminescence, 48-72 h; max response: hits give low values; further: nearly all actives have a fitted effect of over 60% in size
Outline: (§1)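 Cytotoxicity was measured as CellTiter-Glo ATP luminescence, read after 10 min at room temperature. Compound treatment of the cells lasted 48 or 72 hr at 37 degrees Celsius in a qHTS format.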

HEK293 = experiment: as above; settings: Five cell lines viability, CellTiter-Glo ATP luminescence, 48-72 h; max response: hits give low values
Outline: as §1

HaCat [1] = experiment: as above; settings: Five cell lines viability, CellTiter-Glo ATP luminescence, 48-72 h; max response: hits give low values
Outline: as §1

KB-3-1 = experiment: as above; settings: Five cell lines viability, CellTiter-Glo ATP luminescence, 48-72 h; max response: hits give low values
Outline: as §1

NIH3T3 [2] = experiment: as above; settings: Five cell lines viability, CellTiter-Glo ATP luminescence, 48-72 h; max response: hits give low values
Outline: as §1

HACAT [3] = experiment: qHTS assay to identify novel small-molecules to repurpose for Merkel cell carcinoma treatment (AID 1296009); settings: MCC and control cell lines, CellTiter-Glo viability, 72 h; at 44.8 µM (top of the series) unless noted; further: nearly all actives have a fitted effect of over 60% in size
Outline: (§2)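 After compound transfer in DMSO, plates were kept 72 hr at 37 degree celsius. Luminescent ATP signal from CellTiter-Glo served as viability measure, normalized against DMSO and no-cell controls.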

NIH3T3 [4] = experiment: as above; settings: MCC and control cell lines, CellTiter-Glo viability, 72 h; at 44.8 µM (top of the series) unless noted
Outline: as §2

C33A = experiment: Primary qHTS to identify gynecologic anti-cancer compounds using libraries of approved drugs and bioactive compounds (AID 1345084); settings: Gynecologic cancer cell panel viability, ATPlite luminescence, 48 h; series mostly up to 57.5 µM; further: nearly all actives have a fitted effect of over 55% in size; further: potency means the concentration at half of the fitted maximal effect
Outline: (§3)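 Measured: luminescence after ATPlite addition (15 min, RT). Exposure: 48 h, 37 C, 5% CO2.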

CAOV3 = experiment: as above; settings: Gynecologic cancer cell panel viability, ATPlite luminescence, 48 h; series mostly up to 57.5 µM
Outline: as §3

CASKI = experiment: as above; settings: Gynecologic cancer cell panel viability, ATPlite luminescence, 48 h; series mostly up to 57.5 µM
Outline: as §3

Es-2 = experiment: as above; settings: Gynecologic cancer cell panel viability, ATPlite luminescence, 48 h; series mostly up to 57.5 µM
Outline: as §3

HeLa = experiment: as above; settings: Gynecologic cancer cell panel viability, ATPlite luminescence, 48 h; series mostly up to 57.5 µM
Outline: as §3

Hek293T = experiment: as above; settings: Gynecologic cancer cell panel viability, ATPlite luminescence, 48 h, control line for the selectivity index; series mostly up to 57.5 µM
Outline: as §3

JEG-3 = experiment: as above; settings: Gynecologic cancer cell panel viability, ATPlite luminescence, 48 h; series mostly up to 57.5 µM
Outline: as §3

| Structure (SMILES) | outcome (CRL-7250) | max response (HEK293) | outcome (HaCat [1]) | outcome (KB-3-1) | outcome (NIH3T3 [2]) | outcome (HACAT [3]) | outcome (NIH3T3 [4]) | Potency (C33A) | Potency (CAOV3) | outcome (CASKI) | Potency (Es-2) | Potency (HeLa) | Potency (Hek293T) | Potency (JEG-3) | max response (CRL-7250) | max response (KB-3-1) |
| --- | --- | --- | --- | --- | --- | --- | --- | --- | --- | --- | --- | --- | --- | --- | --- | --- |
| CC(C)C1NC(=O)C(CC2(O)c3ccccc3N3C(=O)C(Cc4ccccc4)NC32)NC1=O (configuration not stated) | inactive | -4.45% | inactive | inactive | inactive | inactive [at 17.4 µM] | inactive [at 17.4 µM] | inactive | inactive | inactive | inactive | inactive | inactive | inactive |  |  |
| CC(=O)/C=C/C1C(C)CC(O[C@@H]2O[C@H](CO)[C@@H](O)[C@H](O)[C@H]2O)CC1(C)C (some centres not stated) | inactive | 3.69% | inactive | inactive | inactive | inactive | inactive | inactive | inactive | inactive | inactive | inactive | inactive | inactive |  |  |
| CCC(C)C(N)C(=O)NCCN1CCOCC1 (configuration not stated) |  | 2.51% | inactive |  | inactive | inactive | inactive | inactive | inactive | inactive | inactive | inactive | inactive | inactive | -0.617% | 0.0309% |
| CCC(C)C1NC(=O)C2CCCN2C(=O)C(CC(O)CO)OC(=O)CCNC(=O)C(C)N(C)C(=O)C(C(C)C)N(C)C1=O (configuration not stated) (cyclo([X13]PI[NMeV][NMeA][βAla]); configuration not given here) |  | 2.6% | inactive |  | inactive | inactive [at 17.4 µM] | inactive [at 17.4 µM] | inactive | inactive | inactive | inactive | inactive | inactive | inactive | -8.24% | 9.21% |
| O=C(O)Cc1cn([C@@H]2O[C@H](CO)[C@@H](O)[C@H](O)[C@H]2O[C@@H]2O[C@H](CO)[C@@H](O)[C@H](O)[C@H]2O)c2ccccc12 |  | 2.13% | inactive |  | inactive | inactive [at 17.4 µM] | inactive [at 17.4 µM] | inactive | inactive | inactive | inactive | inactive | inactive | inactive | -3.23% | 4.7% |
| Fc1ccc(-c2c3cccc(C(F)(F)F)c3nn2Cc2ccc(F)cc2Cl)cc1 |  | 0.746% | inactive |  | inactive | inactive | inactive | inactive | inactive | inactive | inactive | inactive | inactive | inactive | -3.03% | -3.04% |
| C[C@@H](NC(=O)c1cc(C(=O)N[C@@H](Cc2ccccc2)[C@H](O)CNC2CC2)cc(N(C)S(C)(=O)=O)c1)c1ccccc1 |  | -6.18% | inactive |  | inactive | inactive | inactive | inactive | inactive | inactive | inactive | inactive | inactive | inactive | 2.97% | -1.48% |
| C=C1C(OC(C)=O)[C@@]23CCC4[C@](C)(C(=O)O)CCC[C@@]4(C)[C@]2(O)CC[C@H]1C3 (some centres not stated) |  | -3.51% | inactive |  | inactive | inactive | inactive | inactive | inactive | inactive | inactive | inactive | inactive | inactive | 1.93% | 0.958% |
| COc1cc2c(cc1O)CC(O)(CO)C(CO)C2c1ccc(OC2OC(CO)C(O)C(O)C2O)c(OC)c1 (configuration not stated) | inactive | -0.898% | inactive | inactive | inactive | inactive [at 17.4 µM] | inactive [at 17.4 µM] | inactive | inactive | inactive | inactive | inactive | inactive | inactive |  |  |
| C/C=C1/CC2C(=O)Nc3cc(O)c(OC)cc3C(=O)N2C1 (configuration not stated) |  | 2.7% | inactive |  | inactive | inactive | inactive | inactive | inactive | inactive | inactive | inactive | inactive | inactive | -13.4% | 9.54% |
| CC1(C)CC[C@]2(C(=O)O)CC[C@]3(C)C(=CCC4[C@@]5(C)C[C@H](O)[C@H](O[C@@H]6O[C@H](CO)[C@@H](O)[C@H](O)[C@H]6O)[C@@](C)(CO)C5[C@H](O)C[C@]43C)[C@@H]2C1 (some centres not stated) |  | 0.861% | inactive |  | inactive | inactive [at 17.4 µM] | inactive [at 17.4 µM] | inactive | inactive | inactive | inactive | inactive | inactive | inactive | 3.07% | 3.96% |
| CC1(CO)CCCC2(C)C1C(OC(=O)c1ccccc1)CC1C(=O)OCC12O (configuration not stated) |  | -0.598% | inactive |  | inactive | inactive | inactive | inactive | inactive | inactive | inactive | inactive | inactive | inactive | -1.52% | 5.44% |
| CCc1nnc(NS(=O)(=O)c2ccc(NC(=S)NC(=O)/C=C/c3ccc(F)cc3)cc2)s1 | inactive | -0.631% | inactive | inactive | inactive | inactive | inactive | inactive | inactive | inactive | inactive | inactive | inactive | inactive |  |  |
| O=C(C[C@@H]1C(C(=O)O)=CO[C@@H](O[C@@H]2O[C@H](CO)[C@@H](O)[C@H](O)[C@H]2O)/C1=C\CO)OCCc1ccc(O)c(O)c1 |  | 2.23% | inactive |  | inactive | inactive [at 17.4 µM] | inactive [at 17.4 µM] | inactive | inactive | inactive | inactive | inactive | inactive | inactive | -2.34% | 9.2% |
| CC(C)=CCC/C(C)=C/CO[C@@H]1O[C@H](CO[C@@H]2OC[C@](O)(CO)[C@H]2O)[C@@H](O)[C@H](O)[C@H]1O |  | -12.6% | inactive | inactive | inactive | inactive [at 17.4 µM] | inactive [at 17.4 µM] | inactive | inactive | inactive | inactive | inactive | inactive | inactive | 2.57% |  |
| COc1ccc(S(=O)(=O)Nc2nc(-c3cccc([N+](=O)[O-])c3)cs2)cc1OC |  | 2.2% | inactive |  | inactive | inactive | inactive | inactive | inactive | inactive | inactive | inactive | inactive | inactive | -1.12% | 6.48% |
| C/C1=C\CC(C)(C)/C=C/C/C(C(=O)O)=C/CC1 |  | -13.3% | inactive |  | inactive | inactive | inactive | inactive | inactive | inactive | inactive | inactive | inactive |  | -3% | -12.2% |
| CC[C@H]1OC(=O)[C@H](C)C(=O)[C@H](C)[C@@H](OC2O[C@H](C)C[C@H](N(C)C)[C@H]2O)[C@@H](C)C[C@@H](C)C(=O)/C=C/[C@]1(C)O (some centres not stated) |  | -11.3% | inactive |  | inactive | inactive [at 17.4 µM] | inactive [at 17.4 µM] | inactive | inactive | inactive | inactive | inactive | inactive | inactive | -0.333% | 7.73% |
| C/C1=C\CC[C@]2(C)O[C@H]2C(=O)c2c(C)coc2C1 |  | -1.35% | inactive |  | inactive | inactive | inactive | 7.94 µM (active) | 15.8 µM (active) | inactive | 11.2 µM (active) | 7.94 µM (active) | 10 µM (active) |  | 1.23% | -3.14% |
| C[C@]1(O)CC[C@@H]2C(C(=O)O)=CO[C@@H](O[C@@H]3O[C@H](COC(=O)/C=C/c4ccc(O)c(O)c4)[C@@H](O)[C@H](O)[C@H]3O)[C@@H]21 | inactive | 0.933% | inactive |  | inactive | inactive [at 17.4 µM] | inactive [at 17.4 µM] | inactive | inactive | inactive | inactive | inactive | inactive | inactive |  | 9.19% |
| OC[C@@]1(O)CO[C@@H](OC[C@H]2O[C@@H](OCc3ccccc3)[C@H](O)[C@@H](O)[C@@H]2O)[C@@H]1O |  | 2.46% | inactive | inactive | inactive | inactive [at 17.4 µM] | inactive [at 17.4 µM] | inactive | inactive | inactive | inactive | inactive | inactive | inactive | 1.98% |  |
| NCCCCN(Cc1nc2ccccc2[nH]1)[C@H]1CCCc2cccnc21 |  | -0.584% | inactive |  | inactive | inactive [at 17.4 µM] | inactive [at 17.4 µM] | inactive | inactive | inactive | inactive | inactive | inactive | inactive | -5.02% | 1.94% |
| COc1c(O)cc2c(c1O)C(=O)O[C@H](C)[C@H]2O | inactive | -6.03% | inactive |  | inactive | inactive | inactive | inactive | inactive | inactive | inactive | inactive | inactive | inactive |  | 4.43% |
| CC(C)(Oc1ccc(-c2nc3cc(Cl)ccc3s2)cc1)C(=O)O | inactive | -8.75% | inactive |  | inactive | inactive | inactive |  |  |  |  |  |  |  |  | 5.1% |
